In test [1] the test system is Plasmodium falciparum Sir2 (PF13_0152, Sir2A). As to the kind of experiment: pfSir2 binders on small-molecule microarrays, primary screen, biochemical, small-molecule microarray, 635 nm fluorescence (AID 1098).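 Note: score merges spot fluorescence intensity with its signal-to-noise ratio.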 The settings on record: small-molecule microarray binding, fluorescence 635 nm; higher = more signal.
Test [2] in a line: small-molecule microarray binders of probe aDKK1, primary screen, biochemical, biotinylated probe, 635/667 nm fluorescence (AID 1099).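 Note: score merges 667nm spot fluorescence with signal to noise across triplicate slides; reference of the scale not given here.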 The settings on record: higher = more signal.
A short description of test [3]: small-molecule microarray binders of probe aCHRDL2, primary screen, biochemical, biotinylated probe, 635/667 nm fluorescence (AID 1100). The settings on record: higher = more signal.
The nature of test [4]: splicing luciferase reporter signal modulators, primary screen, spliceosome inhibition project, cell-based, HEK293, splice +/- reporter (AID 1101).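 Note: HEK293 cells carrying a splicing-competent luciferase reporter gene; test concentration not given here.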 The settings on record: luminescence, 24 h, higher = more signal, called active from +8 up or from −8 down.
Test [5] addresses Fibroblast growth factor 10 (Homo sapiens) (UniProt O15520). As to the kind of experiment: FGF10 binders on small-molecule microarrays, primary screen, biochemical, small-molecule microarray, 635 nm fluorescence (AID 1102). The following applies: FGF10 binding, fluorescence 635 nm, higher = more signal.
In test [6] the test system is glycogen synthase kinase-3 (GSK3A per assay name; protocol says GSK3B). The experiment in a line: GSK3 binders on small-molecule microarrays, primary screen, biochemical, small-molecule microarray, 635 nm fluorescence, GSK3A (AID 1103). Note: the record names both GSK3A and GSK3B. The following applies: small-molecule microarray binding, fluorescence 635 nm; higher = more signal.
Test [7] deals with Epidermal growth factor receptor (Homo sapiens) (UniProt P00533). The experiment in a line: EGFR binders on small-molecule microarrays, primary screen, biochemical, small-molecule microarray, 635 nm fluorescence (AID 1104).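 Note: score merges 667 nm emission intensity with spot signal to noise over triplicate slides.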 The following applies: EGFR binding, higher = more signal.
In test [8] the target is Follistatin-related protein 3 (Homo sapiens) (UniProt O95633). The experiment in a line: FSTL3 binders on small-molecule microarrays, primary screen, biochemical, small-molecule microarray, 635 nm fluorescence (AID 1105).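 Note: score merges emission near 667 nm and signal to noise per printed spot across three slides.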 The settings on record: FSTL3 binding, higher = more signal.
Test [9] has as its target Dickkopf-related protein 1 (Homo sapiens) (UniProt O94907). The experiment in a line: DKK1 binders on small-molecule microarrays, primary screen, biochemical, small-molecule microarray, 635 nm fluorescence scan (AID 1106).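 Note: score merges emission near 667 nm with signal to noise over three replicate slides.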 The settings on record: DKK1 binding, higher = more signal.
The subject of test [10] is Inhibin beta A chain (activin A). The experiment in a line: INHBA (activin A) binders on microarrays, primary screen, biochemical, small-molecule microarray, 635 nm fluorescence scan (AID 1107).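 Note: mouse activin A protein probed at 4.33 µg/mL on printed slides; score merges bound-protein fluorescence near 667 nm with spot signal-to-noise.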 The settings on record: small-molecule microarray binding, higher = more signal.

Activity calls are given as the source filed them.

Fibroblast growth factor 10 (Homo sapiens), sequence (O15520 whole entry, looked up): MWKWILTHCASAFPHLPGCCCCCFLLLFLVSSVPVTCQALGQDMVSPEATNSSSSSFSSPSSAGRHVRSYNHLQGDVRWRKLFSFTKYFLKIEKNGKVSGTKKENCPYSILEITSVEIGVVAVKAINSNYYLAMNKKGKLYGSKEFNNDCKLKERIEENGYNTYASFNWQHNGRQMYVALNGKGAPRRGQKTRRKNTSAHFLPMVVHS
Epidermal growth factor receptor (Homo sapiens), sequence (P00533 whole entry, looked up): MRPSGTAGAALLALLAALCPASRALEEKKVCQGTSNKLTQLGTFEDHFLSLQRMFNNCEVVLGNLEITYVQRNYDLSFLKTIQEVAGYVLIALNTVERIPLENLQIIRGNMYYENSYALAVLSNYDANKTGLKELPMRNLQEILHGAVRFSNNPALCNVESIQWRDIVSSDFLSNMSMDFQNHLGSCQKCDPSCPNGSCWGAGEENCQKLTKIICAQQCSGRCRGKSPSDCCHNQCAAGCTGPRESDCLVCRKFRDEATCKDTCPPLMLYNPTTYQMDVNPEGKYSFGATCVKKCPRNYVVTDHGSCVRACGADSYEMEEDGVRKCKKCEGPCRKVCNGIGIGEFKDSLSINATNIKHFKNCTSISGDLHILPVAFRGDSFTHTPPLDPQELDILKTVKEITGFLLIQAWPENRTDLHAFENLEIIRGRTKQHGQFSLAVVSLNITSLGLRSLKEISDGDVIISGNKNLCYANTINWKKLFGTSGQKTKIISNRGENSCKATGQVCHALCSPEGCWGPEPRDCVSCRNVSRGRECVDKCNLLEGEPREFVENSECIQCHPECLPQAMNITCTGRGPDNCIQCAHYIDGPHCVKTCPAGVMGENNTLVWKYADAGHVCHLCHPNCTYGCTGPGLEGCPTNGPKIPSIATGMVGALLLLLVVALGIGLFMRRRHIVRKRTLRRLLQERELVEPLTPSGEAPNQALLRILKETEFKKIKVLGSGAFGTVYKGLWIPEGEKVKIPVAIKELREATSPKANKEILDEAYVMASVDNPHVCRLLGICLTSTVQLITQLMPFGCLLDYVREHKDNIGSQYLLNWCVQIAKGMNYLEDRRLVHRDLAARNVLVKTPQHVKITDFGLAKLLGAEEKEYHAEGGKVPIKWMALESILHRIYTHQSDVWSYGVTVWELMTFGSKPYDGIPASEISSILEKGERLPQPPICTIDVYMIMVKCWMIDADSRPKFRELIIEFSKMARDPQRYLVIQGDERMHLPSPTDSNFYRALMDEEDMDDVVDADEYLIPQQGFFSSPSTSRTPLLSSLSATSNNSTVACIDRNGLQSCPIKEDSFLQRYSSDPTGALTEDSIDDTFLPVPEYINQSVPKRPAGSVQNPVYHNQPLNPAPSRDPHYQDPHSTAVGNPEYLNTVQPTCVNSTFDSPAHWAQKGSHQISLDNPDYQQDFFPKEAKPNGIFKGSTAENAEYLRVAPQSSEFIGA
Dickkopf-related protein 1 (Homo sapiens), sequence (O94907 whole entry, looked up): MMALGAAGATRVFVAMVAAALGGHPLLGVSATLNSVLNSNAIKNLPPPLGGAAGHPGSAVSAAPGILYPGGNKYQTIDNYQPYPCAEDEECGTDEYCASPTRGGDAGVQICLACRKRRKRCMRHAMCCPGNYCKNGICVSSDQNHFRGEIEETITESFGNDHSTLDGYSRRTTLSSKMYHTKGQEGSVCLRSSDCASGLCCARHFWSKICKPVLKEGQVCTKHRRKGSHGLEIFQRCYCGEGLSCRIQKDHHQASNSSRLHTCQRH
Follistatin-related protein 3 (Homo sapiens), sequence (O95633 whole entry, looked up): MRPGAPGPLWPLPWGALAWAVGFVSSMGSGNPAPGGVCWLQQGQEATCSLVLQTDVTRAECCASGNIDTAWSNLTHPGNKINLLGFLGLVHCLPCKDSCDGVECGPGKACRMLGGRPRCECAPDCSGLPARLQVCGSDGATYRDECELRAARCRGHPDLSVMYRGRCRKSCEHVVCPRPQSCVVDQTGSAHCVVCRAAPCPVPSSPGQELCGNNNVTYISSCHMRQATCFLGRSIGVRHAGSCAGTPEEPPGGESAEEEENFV

Take `[N-]=[N+]=NCc1ccccc1[C@@H]1OC(c2ccc(OCCCO)cc2)=N[C@]1(CCS(=O)(=O)c1ccccc1)C(=O)N1CCCCC1`: the composite z-score in test [1] was 1.65; in [2], 0.0798; in test [3], 0.904; in test [5], 0.828; in test [6], 1.29; in [7], 0.453. Moreover, the results for the composite z-score in test [8], in [9] and in test [10] were 1.19, -0.154 and 1.08, respectively. Besides, in test [4], the z-score is -0.162 (inactive).

As for `OCC1C=C(/C=C/c2ccccc2)CN1Cc1ccccc1Br` (stereo not given), the composite z-score was 1.1 in test [1]; 0.296 in test [2]; -0.241 in [3]; 1.18 in test [5]; 0.86 in [6]; 0.357 in [7]. The values for the composite z-score in test [8], in [9] and in [10] were 1.37, 1.12 and 0.692, respectively. Moreover, the z-score in test [4] is 0.103 (inactive).

With `C=CC[C@@]1(C(=O)N2CCCCC2)N=C(c2ccc(OCCCO)cc2)O[C@@H]1c1ccccc1N=[N+]=[N-]`, the composite z-score in test [1] is 0.763; in [2], 1.19; in test [3], 1.07; in test [5] it was 0.925; in test [6], 0.742; in test [7] it was 0.249. For the same compound, the composite z-score in [8] is 0.657; in test [9], -0.0197; in [10], 1.03. Besides, in [4], the z-score is -0.212 (inactive).

As for `O=C(O)[C@H]1C[C@H]2C(=O)N3CCC[C@H]3C(=O)N2[C@H]1c1ccc(O)cc1`, the composite z-score in test [1] was 0.383; in [2], -0.0067; in test [3], 0.915; in [5] it was -1.41; in test [6] it was -0.474; in [7] it was -1.51. Also, the composite z-score was -0.949 in [8], -1.13 in test [9] and -0.209 in [10]. Moreover, the z-score in test [4] is 0.127 (inactive).

For the compound `COc1ccc([Si](C)(C)[C@@H]2[C@@H](CC(=O)N3Cc4ccccc4C[C@H]3CO)O[C@]3(C(=O)N(Cc4cccc(N5CCC5=O)c4)c4ccccc43)[C@H]2C)cc1`, the composite z-score in test [1] was 1.22; in [2] it was -0.0652; in test [3], 0.119; in test [5], 0.48; in test [6], 0.611; in test [7], 0.73. The composite z-score was determined as 0.692 in test [8], 0.641 in [9] and 0.886 in [10]. In [4], the z-score is -0.432 (inactive).

On to `CCCCN1CC=CC23O[C@@H]4C=CCOC(=O)[C@@H]4[C@H]2C(=O)N(CCCCCCO)[C@@H]3C1=O` (stereo not given in full), for which the composite z-score was 1.77 in [1]; 0.159 in test [2]; 0.552 in test [3]; -0.988 in test [5]; -1 in test [6]; -1.5 in test [7]. Moreover, the composite z-score in test [8] was -1.38; in test [9], -1.28; in [10], 0.65. Also, in [4], the z-score is 0.381 (inactive).

Turning to `[N-]=[N+]=Nc1ccccc1C[C@]1(C(=O)N2CCCCC2)COC(c2ccc(OCCCO)cc2)=N1`, the composite z-score in [1] was -0.315; in test [2] it was 0.149; in [3], 0.89; in test [5], 1.28; in [6], 1.3; in [7], -0.214. The composite z-score in [8] was 0.615; in test [9] it was -0.482; in [10] it was 1.01. Besides, in test [4], the z-score is -0.806 (inactive).

Consider `C=CC[C@@]1(C(=O)N2CCCCC2)N=C(c2ccc(OCCCO)cc2)O[C@@H]1c1ccccc1CN=[N+]=[N-]`, for which the composite z-score in [1] was 1.23; in test [2], 0.952; in test [3] it was 1.04; in [5], 0.666; in test [6], -0.0684; in test [7], 0.17. Moreover, the results for the composite z-score in test [8], in test [9] and in [10] were 1.15, -0.187 and 0.711, respectively. In addition, the z-score in test [4] is -0.431 (inactive).

Regarding `CO[C@H]1O[C@H](CO)[C@@H](OC(=O)Nc2ccc(Oc3ccccc3)cc2)[C@H](OC(=O)Nc2ccc3c(c2)OCO3)[C@@H]1OC(=O)Nc1ccc2c(c1)OCO2`, the composite z-score in [1] amounted to 1.38; in test [2], 0.337; in test [3] it was 0.478; in test [5], 1.17; in test [6], 1.33; in [7], 0.54. For the same compound, the composite z-score in test [8] amounted to 1.39; in test [9], 0.46; in test [10] it was 0.707. Also, the z-score in test [4] is -0.762 (inactive).

For the compound `C=C(CCCC)/C(=C/C[C@H](OC(C)=O)c1ccc(OCCO)cc1)c1cnc2ccccc2c1`, the composite z-score in test [1] was 0.641; in test [2] it was -0.182; in test [3] it was -0.0866; in [5] it was 0.672; in [6] it was 0.209; in [7] it was 0.384. For the same compound, the composite z-score in [8] stood at 1.12; in test [9] it was 0.446; in [10], 1.53. Also, in [4], the z-score is 0.299 (inactive).

Regarding `COCC(=C=CC[C@H](O)c1cccc(OCCO)c1)C[C@H](O)c1cc(Cl)cc(Cl)c1O`, the composite z-score in test [1] is 0.516; in test [2], -0.0921; in test [3], -0.174; in test [5], 1.55; in [6], 1.17; in test [7], 0.331. Also, the composite z-score in [8] was 0.785; in [9] it was 0.551; in test [10], 0.712. Besides, the z-score in test [4] is 0.102 (inactive).

Values taken from PubChem BioAssay.
